The whole screen tested about 350,000 compounds, of which about 5,500 (1.6%) were called active.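 How the source made its calls: active means significant combined selectivity score with lowered wild-type GFP, culture density cut under 30%, mutant RFP and density less affected; inactive means any of these conditions unmet.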 Many of the other results were omitted from the sample, so actives are more common in it than they were.
test: reduced GFP signal of wild-type E. coli, primary screen, bacterial rRNA inhibitor project, GFP/RFP fluorescence, OD600, single point (AID 720706); conditions: E. coli WT GFP vs humanized-ribosome RFP mutants, 24 h; GFP signal change (wild-type ribosome): stronger effect = lower value, DMSO median 0, no signal -100; OD600 change: measured here: OD600 growth, DMSO median 0, no signal -100; RFP signal change: measured here: RFP humanized mutant strains, DMSO median 0, no signal -100, concentration not given here

Structure (SMILES) | GFP signal change (wild-type ribosome) | OD600 change [%] | RFP signal change [%]
COCCNc1nc(NCc2ccc(NC(C)=O)cc2)c2sccc2n1 | 31.4% (inactive) | 15.7 | 6.28
O=C(/C=C/c1ccc(OCc2c(F)cccc2Cl)cc1)N1CCOCC1 | -49% (inactive) | -72.9 | -13.9
O=C(C1CCOCC1)N1C[C@H]2[C@@H](c3ccccc31)[C@@H](CO)N2Cc1ccccc1 | -1.33% (inactive) | 0.79 | -0.998
COc1ccccc1NC(=O)N1CC(=O)N2[C@@H](CO)[C@H](c3ccc(C#CC4CC4)cc3)[C@@H]2C1 | -2.35% (inactive) | -11.8 | 0.376
CO[C@@H]1CN(C)C(=O)c2ccc(NC(=O)NC(C)C)cc2OC[C@@H](C)N(C)C[C@H]1C | 2.58% (inactive) | 9.18 | 2.18
C[C@H](NC(=O)C[C@@H]1C[C@@H]2c3cc(NS(=O)(=O)c4ccc(F)cc4)ccc3O[C@@H]2[C@@H](CO)O1)c1ccccc1 | -27.2% (active) | -16.8 | 2.38
N#Cc1ccc(-c2ccc(C3[C@@H]4CN(S(=O)(=O)c5cccc(Cl)c5)C[C@H]3N4)cc2)cc1 (stereo not given in full) | -35.6% (inactive) | -51 | -3.29
CCNC(=O)Nc1ccc2c(c1)C(=O)N(C)[C@H]1CC[C@H](CC(=O)NCC3CCCCC3)O[C@@H]1CO2 | -0.861% (inactive) | -5.67 | 0.251
CO[C@@H]1CN(C)C(=O)c2cc(NC(=O)Nc3ccc4c(c3)OCO4)ccc2OC[C@@H](C)NC[C@@H]1C | 4.25% (inactive) | 10.8 | -0.511
Cc1c(CCC(=O)O)c(=O)oc2cc3occ(-c4ccccc4)c3cc12 | -41.8% (active) | -27.4 | -8.24
Cn1cc(C2OC(=O)c3ccccc32)c2ccccc21 (stereo not given) | -10.5% (active) | -18.9 | -4.84
COc1cccc(CC(=O)N2CCN(C(=O)C(=O)c3cccc(C(F)(F)F)c3)CC2)c1 | -2.93% (inactive) | -8.1 | 7.12
CC(=O)Nc1ccc2c(c1)CC(=O)N(C)C[C@H](C)[C@H](CN(C)S(C)(=O)=O)O2 | 0.68% (inactive) | 1.91 | 0.168
COc1ccc(S(=O)(=O)Nc2ccc3c(c2)C(=O)N([C@H](C)CO)C[C@H](C)[C@H](CN(C)S(=O)(=O)c2ccc(Cl)cc2)O3)cc1 | -0.9% (inactive) | -8.14 | 4.68
CS(=O)(=O)N1CCc2cc(C(=O)Nc3ccccc3)ccc21 | 5.39% (inactive) | 2.75 | 3.33
Cc1nn(-c2ccc(F)cc2)c(Cl)c1/C=C(/CCC(=O)O)c1nc2ccccc2s1 | -52.2% (inactive) | -75.8 | -17.8
Cc1nc2ccc(NC(=O)c3cccc(S(=O)(=O)N4CCOCC4)c3)cc2s1 | -8.91% (inactive) | -4.27 | -0.693
C[C@@H]1CN([C@H](C)CO)C(=O)c2cccc(NC(=O)C3CC3)c2O[C@@H]1CN(C)C(=O)Nc1ccccc1 | 4.57% (inactive) | 10.7 | -0.0555
O=C(CCC(=O)c1cccs1)Nc1nc2ccccc2s1 | -21.4% (active) | -16.4 | -0.615
Cc1ccc(Cn2nnc3c(=O)[nH]c(C4CCN(S(=O)(=O)/C=C/c5ccccc5)CC4)nc32)cc1 | -1.02% (inactive) | -8.59 | 5.14
O=C(c1ccccc1)N1CC(=O)N2[C@@H](CO)[C@H](c3ccc(C#CC4CC4)cc3)[C@@H]2C1 | 4.2% (inactive) | 0.601 | -2.44
NN=C(NN=Cc1ccccc1)c1ccccc1 | 3.05% (inactive) | 19.4 | -0.189
COc1cccc(CNC(=O)C2CCCN(c3ncnc4c3nc3n4CCCCC3)C2)c1 (stereo not given) | -0.749% (inactive) | 3.87 | -0.866
COc1ccc(-c2nc(N)ncc2-c2ccc(Cl)cc2)c(O)c1 | -4.3% (inactive) | -9.82 | 0.567
O=C(c1ccncc1)N1CC(=O)N2[C@H](C1)[C@@H](c1ccc(C#CCC3CCCC3)cc1)[C@@H]2CO | -32.1% (inactive) | -56.8 | 7.12
C[C@@H]1CN([C@@H](C)CO)S(=O)(=O)c2ccc(-c3cccc(C(=O)N(C)C)c3)cc2O[C@@H]1CN(C)C(=O)Nc1ccccc1 | -9.2% (inactive) | -5.97 | -2.53
Cc1cc(-c2ccc(C)c(S(=O)(=O)NC(C)Cc3ccco3)c2)on1 (stereo not given) | -34.9% (active) | -21.1 | 0.997
CCN(/N=C/c1ccc(N(C)C)cc1)c1nc2ccccc2[nH]1 | -22.8% (active) | -10.9 | -2.86
COC(=O)c1ccc(/C=C2/C(=O)Oc3ccccc32)cc1 | 5.01% (inactive) | 8.63 | -1.53
COc1ccc(NC(=O)N(C)C[C@@H]2OCCCC[C@@H](C)Oc3ccc(NS(=O)(=O)c4cn(C)cn4)cc3C(=O)N([C@@H](C)CO)C[C@H]2C)cc1 | -1.24% (inactive) | -4.49 | 0.792

Source: PubChem BioAssay AID720706 (Broad Institute, 2013)
